Reference: the supplement of paper PMC12669032
Unmarked numbers belong to inactive results.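 Rule for the calls: active = AUC reduced over 20% with Padj below 0.05 in at least 2 of 3 replicates; inactive = otherwise.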

Key:
Experiment in all cases: growth AUC relative to DMSO control (median of replicates) (fraction); higher = more growth (less inhibition), active = hit call of the paper
Details in all cases: 20 µM; 24 h
[1] = system: Coprococcus comes
Procedure, shortened: (§1)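 Each value is the median of three biological replicates, grown on separate days, of a gut bacterial monoculture incubated anaerobically at 37 °C in mGAM with 20 µM compound (1% DMSO). Cultures started at OD600 0.05 and were read at OD600 hourly for 24 h, with the minimum OD set to 0. Area under the growth curve was normalised to the plate median of solvent-only wells, or to row and column medians on the industrial chemical plate.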

[2] = system: Escherichia coli ED1a
Procedure, shortened: as §1

[3] = system: Escherichia coli IAI1
Procedure, shortened: as §1

[4] = system: Eubacterium rectale
Procedure, shortened: as §1

[5] = system: Fusobacterium nucleatum subsp. animalis
Procedure, shortened: as §1

[6] = system: Lactobacillus gasseri
Procedure, shortened: as §1

[7] = system: Lactobacillus paracasei
Procedure, shortened: as §1

[8] = system: Odoribacter splanchnicus
Procedure, shortened: as §1

[9] = system: Parabacteroides distasonis
Procedure, shortened: as §1

[10] = system: Parabacteroides merdae
Procedure, shortened: as §1

[11] = system: Roseburia intestinalis
Procedure, shortened: as §1

[12] = system: Streptococcus salivarius
Procedure, shortened: as §1

SMILES | growth AUC [1] | growth AUC [2] | growth AUC [3] | growth AUC [4] | growth AUC [5] | growth AUC [6] | growth AUC [7] | growth AUC [8] | growth AUC [9] | growth AUC [10] | growth AUC [11] | growth AUC [12]
N#Cc1c(Cl)cccc1Cl | 0.994 | 0.999 | 1.03 | 0.936 | 1.04 | 1.17 | 0.884 | 1.01 | 1.04 | 1.01 | 1.07 | 0.951
OC[C@@H](O)[C@H]1O[C@@H]2O[C@H](C(Cl)(Cl)Cl)O[C@@H]2[C@H]1O (mixture of isomers) | 0.988 | 0.99 | 0.986 | 1.05 | 0.83 | 1.03 | 0.943 | 1.06 | 0.903 | 0.999 | 0.967 | 1.01
CC(C)OC(=O)C(C(=O)OC(C)C)=C1SCCS1 | 1.06 | 1.01 | 0.988 | 1.02 | 1.02 | 0.977 | 0.98 | 0.995 | 0.782 (active) | 1.01 | 1.06 | 1.02
Cc1c(F)c(F)c(COC(=O)[C@@H]2[C@H](/C=C(\Cl)C(F)(F)F)C2(C)C)c(F)c1F (mixture of isomers) | 0.956 | 1 | 0.993 | 1.01 | 1 | 0.897 | 0.956 | 1.04 | 0.976 | 0.994 | 0.986 | 0.993
COP(N)(=O)SC (centres undefined) | 1.08 | 1.03 | 1.02 | 1.08 | 1.11 | 0.836 | 1.07 | 1.04 | 1.01 | 1.06 | 1 | 0.996
CCC(C)(NC(=O)c1cc(Cl)c(C)c(Cl)c1)C(=O)CCl (centres undefined) | 0.945 | 1.01 | 0.995 | 0.892 | 0.906 | 0.942 | 1.02 | 0.914 | 0.643 (active) | 0.907 | 0.964 | 0.945
O=C(O)c1ccc(Cl)nc1 | 0.946 | 1.01 | 0.967 | 1.05 | 1.1 | 1.15 | 0.974 | 0.968 | 1.02 | 1.01 | 1.16 | 0.973
COC(C)(C)CCCC(C)C/C=C/C(C)=C/C(=O)OC(C)C (centres undefined) | 1.01 | 1.01 | 1 | 0.831 | 1 | 1.04 | 1.04 | 0.999 | 1 | 1 | 1.01 | 1.01
CNC(=O)Oc1ccccc1OC(CCl)OC (centres undefined) | 1.01 | 1.02 | 1.02 | 1.16 | 1.19 | 1.04 | 1.04 | 1.05 | 0.988 | 1.06 | 0.961 | 0.996
CCN(CC)N=O | 1.01 | 1.01 | 1.04 | 0.996 | 0.998 | 1.04 | 0.981 | 0.979 | 1 | 1.01 | 1 | 0.964
C[N+](C)(C)CCCl.[Cl-] | 1.05 | 1.02 | 1.03 | 1.04 | 1.11 | 0.944 | 1.05 | 1.01 | 1.06 | 1.03 | 0.994 | 1.03
Cc1ccc(N=CN(C)C=Nc2ccc(C)cc2C)c(C)c1 | 1.04 | 1.01 | 1.01 | 1.06 | 1.09 | 0.967 | 1.06 | 1.02 | 0.988 | 1.01 | 0.983 | 0.967
COS(=O)(=O)[O-].Cn1c(-c2ccccc2)cc(-c2ccccc2)[n+]1C | 1 | 0.98 | 0.974 | 1 | 0.985 | 0.964 | 0.981 | 1.01 | 0.985 | 0.974 | 0.948 | 0.97
CNc1nc(C)c(C)c(OC(=O)N(C)C)n1 | 0.998 | 1.01 | 0.957 | 1.05 | 1.09 | 1.03 | 0.971 | 0.985 | 1.01 | 0.998 | 0.951 | 1.03
CCN(CC)c1nc(C)cc(OP(=S)(OC)OC)n1 | 0.982 | 1.03 | 0.978 | 1.06 | 0.996 | 0.984 | 0.982 | 0.966 | 0.813 | 0.962 | 0.978 | 0.975
COP(=O)(OC)Oc1ccc([N+](=O)[O-])cc1 | 1.07 | 1.03 | 0.996 | 1.17 | 1.09 | 0.998 | 1.02 | 0.954 | 0.981 | 1.02 | 1.04 | 1.03
Clc1ccc(C2(Cn3cncn3)OCCO2)c(Cl)c1 | 0.966 | 0.98 | 0.979 | 1.03 | 0.988 | 0.937 | 0.946 | 0.923 | 1.01 | 0.954 | 0.948 | 0.915
CCC(C)n1c(=O)[nH]c(C)c(Br)c1=O (centres undefined) | 1.02 | 0.979 | 0.94 | 1.07 | 1.01 | 0.869 | 1.03 | 0.461 | 0.926 | 0.891 | 0.975 | 0.901
COP(=S)(OC)Oc1ccc(C#N)cc1 | 1.04 | 1.04 | 1.02 | 1.11 | 1.04 | 1.03 | 1 | 1.02 | 1.07 | 1 | 1.06 | 0.959
COC(=O)N(C(=O)N1CO[C@@]2(C(=O)OC)Cc3cc(Cl)ccc3C2=N1)c1ccc(OC(F)(F)F)cc1 | 0.857 | 0.946 | 0.939 | 1.09 | 0.92 | 0.654 | 0.896 | 0.994 | 0.808 | 0.901 | 0.907 | 0.873
CC(C)C(C(=O)OC(C#N)c1cccc(Oc2ccccc2)c1)c1ccc(Cl)cc1 (centres undefined) | 1 | 1.01 | 0.963 | 0.901 | 1.02 | 0.9 | 1.11 | 0.893 | 1.01 | 0.974 | 0.929 | 0.988
CP(=O)(O)CC(=O)O | 0.991 | 0.984 | 1 | 1.07 | 0.945 | 1.02 | 0.871 | 0.978 | 0.979 | 0.982 | 1.09 | 0.998
